Results: PubChem BioAssay AID651642 (Sanford-Burnham Center for Chemical Genomics, 2012)
The source made the active and inactive calls.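 Rule for the calls: active = average half-effect concentration of 10 µM or less in every one of the four cell panels; inactive = the rest.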

test system: H9c2; test: cardiomyocyte survival under oxidative or metabolic stress – cell-based, panel, H9c2 and HL-1, H2O2, 2-deoxyglucose, ATP luminescence, SAR follow-up (AID 651642); settings: H9c2/HL-1 cardiomyocyte H2O2 oxidative damage, mean of runs, with H2O2

Compound	outcome
COc1cc(-c2cc(C(=O)NCC(=O)Nc3cccc(C(C)=O)c3)c3cc(C)ccc3n2)cc(OC)c1OC	inactive
COc1cc(-c2cc(C(=O)NCC(=O)Nc3cccc(C(C)=O)c3)c3cc(Br)ccc3n2)cc(OC)c1OC	active
COc1cc(-c2cc(C(=O)Nc3cccc(C#N)c3)c3ccccc3n2)cc(OC)c1OC	inactive
CCOC(=O)c1cccc(NC(=O)c2cc(-c3cc(OC)c(OC)c(OC)c3)nc3ccc(OC)cc23)c1	active
CCOC(=O)c1cccc(NC(=O)c2cc(-c3cc(OC)c(OC)c(OC)c3)nc3cc(Cl)ccc23)c1	inactive
COc1ccc2c(c1OC)C(=O)N1c3ccccc3C(=O)N(Cc3ccc(F)cc3)C21 (configuration not stated)	inactive
CCOC(=O)c1cccc(NC(=O)CNC(=O)c2cc(-c3cc(OC)c(OC)c(OC)c3)nc3c(Cl)cccc23)c1	inactive
COc1cc(-c2cc(C(=O)Nc3cccc(-c4nn[nH]n4)c3)c3ccccc3n2)cc(OC)c1OC	inactive
COc1ccc2nc(-c3cc(OC)c(OC)c(OC)c3)cc(C(=O)NCC(=O)Nc3cccc(C(C)=O)c3)c2c1	inactive
CCOC(=O)c1cccc(NC(=O)CNC(=O)c2cc(-c3cc(OC)c(OC)c(OC)c3)nc3ccccc23)c1	inactive
COc1cccc(CNC(=O)CNC(=O)c2cc(-c3cc(OC)c(OC)c(OC)c3)nc3ccccc23)c1	active
CCOC(=O)c1cccc(NC(=O)CNC(=O)c2cc(-c3cc(OC)c(OC)c(OC)c3)nc3ccc(OC)cc23)c1	active
COc1cc(-c2cc(C(=O)Nc3cccc(C(=O)N(C)C)c3)c3ccccc3n2)cc(OC)c1OC	inactive
COc1ccc2c(c1OC)C(=O)N1c3ccccc3C(=O)N(Cc3cccc(Br)c3)C21 (configuration not stated)	inactive
COc1ccc2c(c1OC)C(=O)N1c3ccccc3C(=O)N(Cc3ccccc3F)C21 (configuration not stated)	inactive
COc1cc(-c2cc(C(=O)Nc3cccc(C(=O)O)c3)c3ccccc3n2)cc(OC)c1OC	inactive

Compound	outcome
CCNC(=O)c1cccc(NC(=O)c2cc(-c3cc(OC)c(OC)c(OC)c3)nc3ccccc23)c1	active
COc1cc(-c2cc(C(=O)Nc3cccc(C(C)=O)c3)c3cccc(Cl)c3n2)cc(OC)c1OC	inactive
CCOC(=O)c1cccc(NC(=O)c2cc(-c3cc(OC)c(OC)c(OC)c3)nc3ccc(Cl)cc23)c1	inactive
CCOC(=O)c1cccc(NC(=O)c2cc(-c3cc(OC)c(OC)c(OC)c3)nc3ccccc23)c1	inactive
COc1ccc2c(c1OC)C(=O)N1c3ccccc3C(=O)N(Cc3ccc(C)cc3C)C21 (configuration not stated)	inactive
COc1cc(-c2cc(C(=O)Nc3cccc(C(=O)NC4CC4)c3)c3ccccc3n2)cc(OC)c1OC	active
COc1cc(-c2cc(C(=O)NCC(=O)Nc3cccc(C(C)=O)c3)c3cc(F)ccc3n2)cc(OC)c1OC	active
COc1cc(-c2cc(C(=O)NCC(=O)Nc3ccc(C(C)=O)cc3)c3ccccc3n2)cc(OC)c1OC	inactive
COc1cc(-c2cc(C(=O)Nc3cccc(C(C)=O)c3)c3ccccc3n2)cc(OC)c1OC	inactive
COc1ccc2c(c1OC)C(=O)N1c3ccccc3C(=O)N(Cc3ccncc3)C21 (configuration not stated)	inactive
COc1ccc2c(c1OC)C(=O)N1c3ccccc3C(=O)N(Cc3cccc(C)c3)C21 (configuration not stated)	inactive
COc1ccc2c(c1OC)C(=O)N1c3ccccc3C(=O)N(Cc3ccccc3Cl)C21 (configuration not stated)	inactive
CCOC(=O)c1ccc(NC(=O)c2cc(-c3cc(OC)c(OC)c(OC)c3)nc3ccccc23)cc1	inactive
COc1cc(-c2cc(C(=O)Nc3cccc(C(=O)Nc4ccccc4)c3)c3ccccc3n2)cc(OC)c1OC	active
COc1cc(-c2cc(C(=O)Nc3cccc(C(C)=O)c3)c3cc(Br)ccc3n2)cc(OC)c1OC	inactive
COC(=O)CNC(=O)c1cccc(NC(=O)c2cc(-c3cc(OC)c(OC)c(OC)c3)nc3ccccc23)c1	inactive
